These results are taken from PubChem BioAssay (EPA / NIEHS).

Active and inactive are the calls of the source. The calls were made as follows: active = hit-call score of the fitted dose curve at least 0.9, where 1 is the maximum; inactive = score below 0.9.

Read-out in test [1]: Transforming growth factor beta 1 (TGFb1), TGFB1 (gene 7040)
As to the kind of experiment: BSK_KF3CT_TGFb1: BioMAP Diversity Plus: KF3CT Assay for Transforming growth factor beta 1 (TGFb1) Biomarker Activity (AID 2283072). The note with it: primary human keratinocytes with fibroblasts; actives raise or lower the signal. Summed up: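 TGF-b1 ELISA on a 24 h dosed co-culture of human keratinocytes and foreskin fibroblasts; cytotoxicity tracked in parallel cultures by SRB staining.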

Read-out in test [2]: Matrix Metallopeptidase 9 (MMP9), MMP9 (gene 4318)
The test is described as follows: BSK_KF3CT_MMP9: BioMAP Diversity Plus: KF3CT Assay for Matrix Metallopeptidase 9 (MMP9) Biomarker Activity (AID 2283074). The note with it: primary human keratinocytes with fibroblasts; actives raise or lower the signal. The gist of the method: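 Values come from bidirectional fitting relative to DMSO of MMP-9 levels, which were measured by ELISA. Measurements were taken 24 h after chemical dosing of a keratinocyte and foreskin fibroblast co-culture.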

Read-out in test [3]: urokinase plasminogen activator (uPA), PLAU (gene 5328)
As to the kind of experiment: BSK_KF3CT_uPA: BioMAP Diversity Plus: KF3CT Assay for urokinase plasminogen activator (uPA) Biomarker Activity (AID 2283075). The note with it: primary human keratinocytes with fibroblasts; actives raise or lower the signal. Summed up:
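Values derive from bidirectional fitting against DMSO controls. Keratinocyte/foreskin fibroblast co-cultures received chemical; 24 h later uPA was detected by ELISA, with SRB total-protein staining in parallel wells for overt cytotoxicity.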

Read-out in test [4]: CD40, CD40 (gene 958)
The test is described as follows: BSK_LPS_CD40: BioMAP Diversity Plus: LPS Assay for CD40 Biomarker Activity (AID 2283076). As to conditions: primary human HUVEC with PBMC; actives raise or lower the signal. Summed up: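 In the LPS system of human endothelial cells with peripheral blood mononuclear cells, CD40 levels were read by ELISA 24 h post-treatment. Signal changes in either direction were fitted against the DMSO baseline, with parallel SRB protein staining.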

Read-out in test [5]: E-selectin (Homo sapiens) (UniProt P16581)
As to the kind of experiment: BSK_LPS_Eselectin: BioMAP Diversity Plus: LPS Assay for Eselectin Biomarker Activity (AID 2283077). The note with it: primary human HUVEC with PBMC; actives raise or lower the signal. Summed up:
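E-selectin ELISA on LPS-stimulated endothelial cell/PBMC co-cultures, read 24 h post-treatment; gains and losses fitted against DMSO. Parallel SRB staining (0.1% SRB after 10% TCA fixation, 560 nm) flags overt cytotoxicity.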

Read-out in test [6]: Interleukin-8 (IL8), CXCL8 (gene 3576)
The test is described as follows: BSK_LPS_IL8: BioMAP Diversity Plus: LPS Assay for Interleukin-8 (IL8) Biomarker Activity (AID 2283078). The note with it: primary human HUVEC with PBMC; actives raise or lower the signal. Summed up: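 ELISA read-out of IL-8 after 24 h chemical treatment of LPS-activated endothelial/PBMC human primary co-cultures. Changes either up or down relative to DMSO; overt cytotoxicity checked by sulforhodamine B staining in parallel wells.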

Test [7] in a line: BSK_LPS_SRB: Viability Assessment in the BioMAP Diversity Plus: LPS Assay (AID 2283079).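 Also: total protein by sulforhodamine B absorbance as a cytotoxicity measure; measured one day after compound addition; fitted in both directions against DMSO so loss or gain of signal counts.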 The note with it: primary human HUVEC with PBMC. The gist of the method:
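SRB viability endpoint: cells fixed with 10% TCA, stained with 0.1% SRB, read at 560 nm, 24 h post-dose. HUVEC/PBMC co-culture; signal change in either direction scored relative to DMSO.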

Read-out in test [8]: Interleukin-1 alpha (IL1a), IL1A (gene 3552)
As to the kind of experiment: BSK_LPS_IL1a: BioMAP Diversity Plus: LPS Assay for Interleukin-1 alpha (IL1a) Biomarker Activity (AID 2283080). The note with it: primary human HUVEC with PBMC; actives raise or lower the signal. The gist of the method: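 Readout is IL-1a level by ELISA, 24 h post-dose, fitted as gain or loss relative to DMSO. System: LPS-activated human primary co-culture of vascular endothelium and peripheral blood mononuclear cells, with parallel SRB total-protein cytotoxicity.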

Read-out in test [9]: Monocyte Chemoattractant Protein-1 (MCP1), CCL2 (gene 6347)
The test is described as follows: BSK_LPS_MCP1: BioMAP Diversity Plus: LPS Assay for Monocyte Chemoattractant Protein-1 (MCP1) Biomarker Activity (AID 2283081). As to conditions: primary human HUVEC with PBMC; actives raise or lower the signal. The gist of the method: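 Secreted MCP-1 read by ELISA at 24 h post-dosing in an LPS-activated co-culture of endothelial cells with peripheral blood mononuclear cells. Fits run in both directions, DMSO as baseline; parallel SRB staining tracks overt cytotoxicity.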

Test [10] in a line: BSK_LPS_PGE2: BioMAP Diversity Plus: LPS Assay for Prostaglandin E2 (PGE2) Biomarker Activity (AID 2283082). The note with it: primary human HUVEC with PBMC; actives raise or lower the signal. Summed up:
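Primary human endothelial cells and blood mononuclear cells, co-cultured with LPS, receive test chemical; PGE2 ELISA follows at 24 h, with SRB-stained parallel cultures flagging cytotoxicity.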

Read-out in test [11]: Macrophage colony-stimulating factor (MCSF), CSF1 (gene 1435)
The test is described as follows: BSK_LPS_MCSF: BioMAP Diversity Plus: LPS Assay for Macrophage colony-stimulating factor (MCSF) Biomarker Activity (AID 2283083). As to conditions: primary human HUVEC with PBMC; actives raise or lower the signal. Summed up: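 Bidirectional fitting against DMSO was applied to M-CSF levels read by ELISA at 24 h post-dose. The system pairs human umbilical vein endothelium with peripheral blood mononuclear cells; parallel SRB staining tracked cytotoxicity.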

Read-out in test [12]: Tissue Factor, F3 (gene 2152)
As to the kind of experiment: BSK_LPS_TissueFactor: BioMAP Diversity Plus: LPS Assay for Tissue Factor Biomarker Activity (AID 2283084). The note with it: primary human HUVEC with PBMC; actives raise or lower the signal. Summed up:
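Compound was added to an endothelial cell/PBMC co-culture, and after 24 h tissue factor (CD142) was read by ELISA. Gain or loss of signal was fitted against a DMSO baseline, and parallel SRB staining (560 nm) tracked overt cytotoxicity.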

Read-out in test [13]: Tumor necrosis factor (Homo sapiens) (UniProt P01375)
The test is described as follows: BSK_LPS_TNFa: BioMAP Diversity Plus: LPS Assay for Tumour Necrosis Factor alpha (TNFa) Biomarker Activity (AID 2283085). The note with it: primary human HUVEC with PBMC; actives raise or lower the signal. The gist of the method: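 ELISA-based TNFa endpoint in a human endothelial–PBMC co-culture sampled 24 h post-exposure. Curves were fitted in both directions using DMSO as baseline of activity.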

Read-out in test [14]: Vascular cell adhesion molecule 1 (VCAM1), VCAM1 (gene 7412)
The test is described as follows: BSK_LPS_VCAM1: BioMAP Diversity Plus: LPS Assay for Vascular cell adhesion molecule 1 (VCAM1) Biomarker Activity (AID 2283086). The note with it: primary human HUVEC with PBMC; actives raise or lower the signal. The gist of the method:
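Measured by ELISA: VCAM-1 in LPS-activated HUVEC/PBMC co-cultures 24 h after treatment. Values reflect bidirectional fitting with DMSO as baseline.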

Read-out in test [15]: CD40, CD40 (gene 958)
The test is described as follows: BSK_SAg_CD40: BioMAP Diversity Plus: SAg Assay for CD40 Biomarker Activity (AID 2283088). As to conditions: primary human HUVEC with PBMC; actives raise or lower the signal. The gist of the method: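 CD40 is measured by fluorescence ELISA in an endothelial/PBMC primary human co-culture at 24 h post-dose. Fitting is bidirectional, DMSO baseline. Parallel SRB staining (560 nm) flags cytotoxicity.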

Read-out in a further test: CD69, CD69 (gene 969)
As to the kind of experiment: BSK_SAg_CD69: BioMAP Diversity Plus: SAg Assay for CD69 Biomarker Activity (AID 2283089). As to conditions: primary human HUVEC with PBMC; actives raise or lower the signal. Summed up:
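Values derive from bidirectional fitting relative to DMSO vehicle. Cells: umbilical vein endothelium plus peripheral blood mononuclear cells, treated 24 h before fluorescent ELISA for CD69.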

Read-out in test [16]: Monocyte Chemoattractant Protein-1 (MCP1), CCL2 (gene 6347)
As to the kind of experiment: BSK_SAg_MCP1: BioMAP Diversity Plus: SAg Assay for Monocyte Chemoattractant Protein-1 (MCP1) Biomarker Activity (AID 2283090). The note with it: primary human HUVEC with PBMC; actives raise or lower the signal. The gist of the method:
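Values derive from bidirectional fitting of ELISA-measured MCP1 against DMSO controls. Readings were taken 24 h after dosing human vascular endothelial cells co-cultured with peripheral blood mononuclear cells under superantigen stimulation.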

Read-out in test [17]: E-selectin (Homo sapiens) (UniProt P16581)
As to the kind of experiment: BSK_SAg_Eselectin: BioMAP Diversity Plus: SAg Assay for Eselectin Biomarker Activity (AID 2283091). As to conditions: primary human HUVEC with PBMC; actives raise or lower the signal. Summed up: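 Cell-surface E-selectin is read by ELISA at 24 h in the SAg co-culture of HUVEC and PBMC. Curves are fitted in both directions relative to DMSO. Parallel SRB total-protein staining tracks overt toxicity.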

Read-out in another test: CD38, CD38 (gene 952)
The test is described as follows: BSK_SAg_CD38: BioMAP Diversity Plus: SAg Assay for CD38 Biomarker Activity (AID 2283087). As to conditions: primary human HUVEC with PBMC; actives raise or lower the signal. The gist of the method:
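Measures CD38 on a human endothelial/PBMC co-culture driven by SEB and TSST-1, 24 h after compound exposure, using ELISA with fluorescence detection; DMSO defines baseline for bidirectional curve fitting.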

Tumor necrosis factor (Homo sapiens), sequence (P01375 whole entry, looked up): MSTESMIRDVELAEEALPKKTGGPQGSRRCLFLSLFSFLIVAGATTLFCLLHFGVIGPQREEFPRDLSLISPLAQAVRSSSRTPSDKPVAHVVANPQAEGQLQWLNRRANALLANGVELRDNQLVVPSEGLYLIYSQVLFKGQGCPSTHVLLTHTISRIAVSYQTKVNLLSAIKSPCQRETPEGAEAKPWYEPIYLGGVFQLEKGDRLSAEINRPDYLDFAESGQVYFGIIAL
E-selectin (Homo sapiens), sequence (P16581 whole entry, looked up): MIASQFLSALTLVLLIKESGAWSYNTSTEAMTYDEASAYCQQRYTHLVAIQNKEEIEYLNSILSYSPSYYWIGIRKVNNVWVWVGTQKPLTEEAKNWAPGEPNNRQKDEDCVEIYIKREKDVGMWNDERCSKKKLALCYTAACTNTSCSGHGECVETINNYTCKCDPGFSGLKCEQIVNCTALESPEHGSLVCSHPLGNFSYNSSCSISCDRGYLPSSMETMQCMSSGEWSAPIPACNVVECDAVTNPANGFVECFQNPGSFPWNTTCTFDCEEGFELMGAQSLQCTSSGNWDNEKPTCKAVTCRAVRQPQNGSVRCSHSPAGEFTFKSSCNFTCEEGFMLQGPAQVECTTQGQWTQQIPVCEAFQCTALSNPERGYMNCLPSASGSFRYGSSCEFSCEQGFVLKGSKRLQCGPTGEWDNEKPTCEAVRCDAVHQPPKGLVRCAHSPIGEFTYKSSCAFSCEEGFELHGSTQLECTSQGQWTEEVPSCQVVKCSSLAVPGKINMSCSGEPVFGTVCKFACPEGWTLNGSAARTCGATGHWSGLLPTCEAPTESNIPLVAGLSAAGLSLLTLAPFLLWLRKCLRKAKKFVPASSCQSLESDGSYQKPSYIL

Take `CCOc1nc(C(Cl)(Cl)Cl)ns1`: the outcome was “inactive” in test [1]; “inactive” in test [2]; “inactive” in [3]; “inactive” in the test with CD40, CD40 (gene 958) [4]; “inactive” in test [5]; “inactive” in test [6]. Further, the outcome in test [7], in test [8], in test [9], in test [10], in [11] and in [12] was inactive. For the same compound, the outcome in test [13] is “inactive”; in [14] it was “inactive”; in the test with CD40, CD40 (gene 958) [15] it was “inactive”; in the test with CD69, CD69 (gene 969), “inactive”; in test [16] it was “inactive”. Besides, the half-maximal activity concentration (AC50) in [17] was 13.3 µM (active).

Turning to `CNC(=O)N(C)c1nnc(C(C)(C)C)s1`, the outcome in test [1] was “inactive”; in test [2] it was “inactive”; in test [3] it was “inactive”; with CD40, CD40 (gene 958) [4] it was “inactive”; in [5] it was “inactive”; in test [6], “inactive”. The outcome in test [7], in [8], in test [9], in test [10], in [11] and in [12] was inactive. Moreover, the outcome in [13] was “inactive”; in test [14], “inactive”; with CD38, CD38 (gene 952), “inactive”; with CD40, CD40 (gene 958) [15], “inactive”; in [16], “inactive”; in [17], “inactive”.

Regarding `CCOc1nc(F)cc2nc(S(=O)(=O)Nc3c(Cl)cccc3Cl)nn12`, the outcome in [1] was “inactive”; in test [2] it was “inactive”; in test [3], “inactive”; in the test with CD40, CD40 (gene 958) [4], “inactive”; in [6], “inactive”; in test [7] it was “inactive”. Also, the outcome in test [8], in [9], in test [10], in [11], in [12] and in [13] was inactive. Moreover, the outcome is “inactive” in test [14]; “inactive” with CD38, CD38 (gene 952); “inactive” with CD40, CD40 (gene 958) [15]; “inactive” in [16]; “inactive” in test [17]. In addition, in test [5], the AC50 was 20 µM (active).

Regarding `COc1cc(OC)nc(NC(=O)NS(=O)(=O)c2ncccc2OCC(F)(F)F)n1`, the outcome in [1] was “inactive”; in test [2], “inactive”; in [3] it was “inactive”; in the test with CD40, CD40 (gene 958) [4], “inactive”; in test [5], “inactive”; in test [6], “inactive”. The result in test [7], in test [8], in [9], in [10], in [11] and in test [12] was inactive. Besides, the outcome is “inactive” in [13]; “inactive” in test [14]; “inactive” with CD40, CD40 (gene 958) [15]; “inactive” in test [16]; “inactive” in test [17].

Regarding `CC1(C)CON(Cc2ccccc2Cl)C1=O`, the outcome in test [1] was “inactive”; in test [2], “inactive”; in test [3], “inactive”; with CD40, CD40 (gene 958) [4] it was “inactive”; in test [5] it was “inactive”; in test [6], “inactive”. In addition, the result in test [7], in test [8], in [9], in test [10], in test [11] and in test [12] was inactive. The outcome in test [13] was “inactive”; in test [14], “inactive”; in the test with CD40, CD40 (gene 958) [15], “inactive”; in [16] it was “inactive”; in [17], “inactive”.

Usually AC50 stands for the concentration at which the activity in the assay is half-maximal.
